PubChem BioAssay (NCATS)
Inconclusive results are not listed. Calls of active or inactive are those of the source. Unless noted, calls follow the shape of the dose curve; as a rule, active = well fitted curve in the direction sought with a large enough effect; inconclusive = small, poorly fitted or top-dose-only effect, or another doubt; inactive = no such curve, though single readings can be large; an effect the other way counts as inactive or inconclusive.

Legend:
[1] = AP1 Signaling Pathway (AID 357; active = well fitted curve in either direction with a large enough effect, not every such curve was filed as active;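 also: ME-180 reporter cells stimulated with EGF at its EC50 level; % is scaled to controls: 0 for no effect and ±100 for the full control effect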)
Method in brief: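 Beta-lactamase reporter under AP-1 response element, ME-180 background. Stimulus: EC50 EGF. Compound exposure 5 h, 37 °C. Detection: CCF4, 2.5 h RT, 460/530 nm. Values: AC50 from titration.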

[2] = target: Cytochrome P450 1A2 (Homo sapiens) (UniProt P05177); assay: p450-cyp1a2 (AID 410; calls by dose curve;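 also: -100% = full effect of reference inhibitor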)
Chain of Cytochrome P450 1A2 (Homo sapiens) (P05177 whole entry, looked up): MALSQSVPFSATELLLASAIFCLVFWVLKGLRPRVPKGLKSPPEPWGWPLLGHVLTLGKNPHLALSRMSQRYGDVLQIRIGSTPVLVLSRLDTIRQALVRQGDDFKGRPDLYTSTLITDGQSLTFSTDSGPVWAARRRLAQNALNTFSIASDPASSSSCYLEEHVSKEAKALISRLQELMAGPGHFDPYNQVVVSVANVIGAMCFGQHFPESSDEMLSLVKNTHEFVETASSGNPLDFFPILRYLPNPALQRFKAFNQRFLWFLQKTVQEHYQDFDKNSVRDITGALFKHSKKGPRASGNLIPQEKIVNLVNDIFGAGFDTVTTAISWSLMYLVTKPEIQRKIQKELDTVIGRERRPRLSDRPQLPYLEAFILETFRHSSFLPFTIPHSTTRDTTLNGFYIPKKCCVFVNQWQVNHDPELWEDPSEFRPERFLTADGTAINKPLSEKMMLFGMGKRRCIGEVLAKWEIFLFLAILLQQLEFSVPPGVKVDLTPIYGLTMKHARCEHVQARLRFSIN
Method in brief: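 Inhibition was calculated relative to 57 uM furafylline (full inhibition). The reaction used human CYP1A2 at 20nM with Luciferin-ME at its Km, 100uM, driven by an NADPH-regenerating system for 60 min at room temperature.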

[3] = NFAT Signaling Pathway (AID 444; active = well fitted curve in either direction with a large enough effect, not every such curve was filed as active;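 also: carbachol stimulus at about its EC50 of 1 µM final; % is scaled to controls: 0 for no effect and ±100 for the full control effect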); settings: Jurkat NFAT-bla M1, carbachol, beta-lactamase ratio, 5 h; at 17.2 µM (top of the series) unless noted
Method in brief: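 Read-out: CCF4 FRET ratio (460 nm/530 nm) after 1 h RT dye loading, used for %activity and AC50 from titration series. Cells: Jurkat NFAT-β-lactamase/M1 line, treated with compound plus 1 uM carbachol for 5 h, 37 °C.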

[4] = Stat Signaling Pathway (AID 446; active = well fitted curve in either direction with a large enough effect, not every such curve was filed as active;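 also: ME-180 cervical cancer cells given 40 pM IL-6 alongside compound; SIE-controlled beta-lactamase reporter measured as 460/530 nm FRET emission ratio; % is scaled to controls: 0 for no effect and ±100 for the full control effect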)
Method in brief: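 ME-180 cells carrying a SIE-driven beta-lactamase reporter are stimulated with 40 pM IL-6 for 5 h at 37C in the presence of compound. The 460/530 nm FRET substrate ratio is read after 2.5 h at RT. Data are normalised to 300 pM IL-6 and to 125 nM JAK inhibitor controls.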

[5] = target: Mitogen-activated protein kinase 10 (Mus musculus) (UniProt Q61831); assay: JNK3 AlphaScreen Assay (AID 530; active = well fitted curve in either direction with a large enough effect, not every such curve was filed as active;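 also: kinase came from lysate of stimulated human HepG2 cells; signal reports phosphorylation of biotinylated GST-cJun 1-79 at Ser73 with 10 µM ATP; % is scaled to controls: 0 for no effect and ±100 for the full control effect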)
Method in brief: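 Room-temperature AlphaScreen kinase assay; pre-activated HepG2 lysate as JNK3 source, biotin-GST-cJun(1-79) substrate, 10 uM ATP, compound 15 min preincubation.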

[6] = target: 3',5'-cyclic-AMP phosphodiesterase 4B (Homo sapiens) (UniProt Q07343); assay: qHTS Assay for Inhibitors of PDE-IV (AID 607; active = well fitted activation curve with a large enough effect in the main read-out, with a control signal flat, not every such curve was filed as active; also: % of control where 0% means no effect)
Chain of 3',5'-cyclic-AMP phosphodiesterase 4B (Homo sapiens) (Q07343 whole entry, looked up): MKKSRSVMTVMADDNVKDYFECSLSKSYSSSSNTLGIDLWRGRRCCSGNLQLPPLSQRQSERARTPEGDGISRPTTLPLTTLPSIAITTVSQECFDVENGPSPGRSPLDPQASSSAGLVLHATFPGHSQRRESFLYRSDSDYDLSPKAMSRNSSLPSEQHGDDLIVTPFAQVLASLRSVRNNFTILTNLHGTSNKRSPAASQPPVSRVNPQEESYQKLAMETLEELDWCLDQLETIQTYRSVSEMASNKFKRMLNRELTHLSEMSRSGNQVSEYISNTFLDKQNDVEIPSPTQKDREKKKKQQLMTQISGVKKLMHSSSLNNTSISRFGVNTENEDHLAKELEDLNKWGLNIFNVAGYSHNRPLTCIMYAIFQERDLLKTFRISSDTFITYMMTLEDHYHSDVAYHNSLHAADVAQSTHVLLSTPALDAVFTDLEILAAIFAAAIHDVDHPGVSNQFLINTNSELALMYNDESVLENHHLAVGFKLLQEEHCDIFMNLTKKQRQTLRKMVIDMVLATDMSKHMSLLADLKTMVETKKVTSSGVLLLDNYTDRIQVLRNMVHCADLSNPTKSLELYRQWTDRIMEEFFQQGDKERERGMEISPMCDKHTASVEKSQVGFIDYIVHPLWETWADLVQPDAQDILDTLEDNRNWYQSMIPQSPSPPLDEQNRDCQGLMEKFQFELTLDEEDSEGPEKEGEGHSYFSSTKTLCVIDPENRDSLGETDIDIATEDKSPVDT
Method in brief: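 HEK293 ACTOne cells with CNG channel (1000/well), endogenous PDE4; membrane potential dye, compounds up to 22.9 uM final. Fluorescence Ex 535/Em 590; RO 20-1724 (100 uM final) as reference.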

[7] = qHTS Assay for Lipid Storage Modulators (AID 1519; calls by dose curve); settings: Drosophila S3 cells, BODIPY lipid droplet/cell ratio, laser cytometry, cells loaded with oleic acid
Method in brief: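 Cells seeded at 5,000 per well were treated with compounds over a concentration series and loaded with oleic acid (400 uM, as added). Lipid droplet fluorescence (488 nm excitation, 500-530 nm channel) was read by laser-scanning cytometry and normalized to 20 uM Triacsin C.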

[8] = target: ATP-dependent 6-phosphofructokinase (Trypanosoma brucei brucei) (UniProt O15648); assay: qHTS Assay to Find Inhibitors of T. brucei phosphofructokinase: hit validation (AID 492961)
Chain of ATP-dependent 6-phosphofructokinase (Trypanosoma brucei brucei) (O15648 whole entry, looked up): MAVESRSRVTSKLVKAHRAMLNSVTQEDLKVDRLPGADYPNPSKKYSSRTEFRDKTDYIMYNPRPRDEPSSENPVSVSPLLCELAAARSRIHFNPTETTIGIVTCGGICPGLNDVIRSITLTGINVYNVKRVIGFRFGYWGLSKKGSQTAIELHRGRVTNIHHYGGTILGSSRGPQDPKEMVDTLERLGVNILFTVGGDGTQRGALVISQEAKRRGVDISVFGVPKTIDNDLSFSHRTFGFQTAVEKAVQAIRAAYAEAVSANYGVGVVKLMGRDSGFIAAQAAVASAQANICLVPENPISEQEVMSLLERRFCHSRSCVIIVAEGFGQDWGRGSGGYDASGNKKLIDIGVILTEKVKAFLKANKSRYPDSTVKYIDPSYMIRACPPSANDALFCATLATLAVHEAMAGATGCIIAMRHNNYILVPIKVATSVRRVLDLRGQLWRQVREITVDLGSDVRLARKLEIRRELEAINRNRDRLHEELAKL
Method in brief: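 In this biochemical qHTS validation, titrated compounds were tested against 1.25 nM PFK with 0.1 mM ATP and 0.5 mM F6P. Percent activity came from controls lacking or containing enzyme.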

[9] = target: Ubiquitin carboxyl-terminal hydrolase 1 (Homo sapiens) (UniProt O94782); assay: Inhibitors of USP1/UAF1: Pilot qHTS (AID 504865);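 also: rhodamine fluorescence freed from ubiquitin-rhodamine substrate followed over time; top concentration of the series differs between compounds; % is scaled to controls: 0 for no effect and ±100 for the full control effect; nearly all actives have a fitted effect of over 35% in size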
Chain of Ubiquitin carboxyl-terminal hydrolase 1 (Homo sapiens) (O94782 whole entry, looked up): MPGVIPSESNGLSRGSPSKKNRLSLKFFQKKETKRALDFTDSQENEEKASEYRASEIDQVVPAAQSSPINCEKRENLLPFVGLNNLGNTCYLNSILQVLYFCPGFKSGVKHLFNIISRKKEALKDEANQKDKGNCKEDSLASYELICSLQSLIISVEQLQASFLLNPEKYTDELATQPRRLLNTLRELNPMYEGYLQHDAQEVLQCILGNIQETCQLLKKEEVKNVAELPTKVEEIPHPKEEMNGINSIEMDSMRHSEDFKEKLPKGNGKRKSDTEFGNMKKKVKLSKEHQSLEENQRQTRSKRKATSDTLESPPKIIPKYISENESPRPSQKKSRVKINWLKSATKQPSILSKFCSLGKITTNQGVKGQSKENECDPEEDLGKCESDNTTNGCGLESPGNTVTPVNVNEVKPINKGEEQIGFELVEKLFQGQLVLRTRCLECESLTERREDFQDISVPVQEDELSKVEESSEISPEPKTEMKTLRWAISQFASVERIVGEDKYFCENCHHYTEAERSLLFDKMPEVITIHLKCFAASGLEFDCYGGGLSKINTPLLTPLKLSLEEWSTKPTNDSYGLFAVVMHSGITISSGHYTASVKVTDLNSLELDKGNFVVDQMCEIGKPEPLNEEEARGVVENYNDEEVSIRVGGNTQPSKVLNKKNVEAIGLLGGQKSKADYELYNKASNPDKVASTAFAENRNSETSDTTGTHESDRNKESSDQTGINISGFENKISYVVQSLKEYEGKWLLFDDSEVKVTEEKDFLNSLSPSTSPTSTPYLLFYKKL
Method in brief: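 1nM USP1/UAF1 + cpd, 15 min RT; start w/ Ub-Rho 150nM final; kinetic FL 480/540 nm, 6 reads q60 s. Buffer 50mM HEPES pH 7.8, 0.5mM EDTA, 1mM TCEP, 0.01% Tween-20, 0.1 mg/ml BSA.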

[10] = target: Luciferin 4-monooxygenase (Photinus pyralis) (UniProt P08659); assay: Biochemical firefly luciferase enzyme assay for NPC (AID 624030);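 also: purified P. pyralis luciferase at 10 nM with luciferin and ATP substrate; 0% = DMSO and -100% = full luciferase inhibition by PTC124 control; nearly all actives have a fitted effect of over 70% in size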
Chain of Luciferin 4-monooxygenase (Photinus pyralis) (P08659 whole entry, looked up): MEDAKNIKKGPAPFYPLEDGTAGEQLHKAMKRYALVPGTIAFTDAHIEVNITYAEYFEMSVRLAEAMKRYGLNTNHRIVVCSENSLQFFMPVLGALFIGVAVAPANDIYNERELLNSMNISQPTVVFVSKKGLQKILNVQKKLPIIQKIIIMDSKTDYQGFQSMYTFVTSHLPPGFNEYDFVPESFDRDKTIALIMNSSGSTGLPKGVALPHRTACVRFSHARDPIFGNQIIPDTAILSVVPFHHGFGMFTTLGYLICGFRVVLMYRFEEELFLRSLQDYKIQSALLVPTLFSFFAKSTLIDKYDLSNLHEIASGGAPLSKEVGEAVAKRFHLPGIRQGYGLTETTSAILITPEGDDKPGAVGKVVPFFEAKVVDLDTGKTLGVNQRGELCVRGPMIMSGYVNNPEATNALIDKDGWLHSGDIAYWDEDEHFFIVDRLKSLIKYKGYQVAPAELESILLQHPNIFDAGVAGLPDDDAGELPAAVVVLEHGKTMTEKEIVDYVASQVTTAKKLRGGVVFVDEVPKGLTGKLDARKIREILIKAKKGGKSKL
Method in brief: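 Direct inhibition of firefly luciferase enzyme (10 nM final, 50 mM Tris Acetate) assessed by luminescence within 5 minutes. Percent activity scaled between DMSO and PTC124 positive control, with concentration-effect curves classified by fit quality and response.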

[11] = S16 Schwann cell viability assay (CellTiter-Glo assay) (AID 624031);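 also: cellular ATP luminescence as a viability measure; plate controls were DMSO-treated cells for no effect and cell-free wells for full effect; nearly all actives have a fitted effect of over 70% in size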
Method in brief: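 Untransfected S16 rat Schwann cells; compound 24 h, 37 °C/5% CO2; CellTiter-Glo ATP luminescence. % activity vs no-cell wells and DMSO controls (0%); concentration-effect curves classed by r2, response magnitude, activity.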

[12] = qHTS profiling for inhibitors of Plasmodium falciparum proliferation (AID 504749);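 also: 0% = DMSO vehicle and full inhibition = artemisinin control; nearly all actives have a fitted effect of over 60% in size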; settings: P. falciparum in erythrocytes, SYBR Green DNA, 72 h
Method in brief: (§1)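 Three-day growth assay of blood-stage parasites in erythrocytes (0.3% parasitemia, 2.5% hematocrit) at 37 C, 5% CO2, quantified by SYBR Green DNA staining after overnight detergent lysis.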

[13] = tested on: C2A; assay: as above; settings: P. falciparum in erythrocytes, SYBR Green DNA, 72 h; series mostly up to 12.8 µM
Method in brief: as §1

[14] = tested on: CP191; assay: as above; settings: P. falciparum in erythrocytes, SYBR Green DNA, 72 h; series mostly up to 12.8 µM
Method in brief: as §1

[15] = tested on: CP250; assay: as above; settings: P. falciparum in erythrocytes, SYBR Green DNA, 72 h; series mostly up to 12.8 µM
Method in brief: as §1

[16] = tested on: FAB9; assay: as above; settings: P. falciparum in erythrocytes, SYBR Green DNA, 72 h; series mostly up to 12.8 µM
Method in brief: as §1

[17] = tested on: JCK; assay: as above; settings: P. falciparum in erythrocytes, SYBR Green DNA, 72 h; series mostly up to 12.8 µM
Method in brief: as §1

[18] = tested on: SC27B; assay: as above; settings: P. falciparum in erythrocytes, SYBR Green DNA, 72 h; series mostly up to 12.8 µM
Method in brief: as §1

[19] = target: Glucocorticoid receptor (Homo sapiens) (UniProt P04150); assay: GR-GFP Redistribution (AID 450;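 active = compounds whose dose series gives a full or clear partial fitted curve of increased nuclear translocation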; also: potency is read from the fitted curve at half-maximal effect); settings: U2OS GR-GFP nuclear translocation, laser cytometry, 2 h
Chain of Glucocorticoid receptor (Homo sapiens) (P04150 whole entry, looked up, the tested form may be a part): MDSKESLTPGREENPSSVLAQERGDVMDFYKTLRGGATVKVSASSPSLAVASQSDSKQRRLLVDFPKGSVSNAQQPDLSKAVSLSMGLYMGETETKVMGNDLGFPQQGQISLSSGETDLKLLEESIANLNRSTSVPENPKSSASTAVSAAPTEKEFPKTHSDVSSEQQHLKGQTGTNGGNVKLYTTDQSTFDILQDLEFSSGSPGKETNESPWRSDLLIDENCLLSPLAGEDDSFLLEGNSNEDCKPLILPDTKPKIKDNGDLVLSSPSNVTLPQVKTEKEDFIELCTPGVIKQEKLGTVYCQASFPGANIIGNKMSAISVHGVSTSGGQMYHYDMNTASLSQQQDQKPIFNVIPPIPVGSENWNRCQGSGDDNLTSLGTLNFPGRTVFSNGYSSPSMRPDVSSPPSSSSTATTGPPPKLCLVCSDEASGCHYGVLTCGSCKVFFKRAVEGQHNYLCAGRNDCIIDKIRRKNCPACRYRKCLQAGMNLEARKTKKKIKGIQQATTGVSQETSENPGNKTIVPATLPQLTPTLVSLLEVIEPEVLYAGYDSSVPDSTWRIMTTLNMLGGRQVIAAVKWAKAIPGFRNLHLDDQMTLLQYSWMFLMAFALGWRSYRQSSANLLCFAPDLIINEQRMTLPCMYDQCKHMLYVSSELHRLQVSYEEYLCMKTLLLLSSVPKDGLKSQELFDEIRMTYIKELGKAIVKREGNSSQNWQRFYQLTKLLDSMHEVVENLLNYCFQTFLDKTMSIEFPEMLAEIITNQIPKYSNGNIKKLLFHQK

[20] = target: Glucocorticoid receptor (Homo sapiens) (UniProt P04150); assay: GR-EFC Redistribution (AID 451; calls by dose curve; also: potency is read from the fitted curve at half-maximal effect); settings: CHO-K1 GR-EFC translocation, beta-gal luminescence, 2 h
Method in brief: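 Translocation of GR-ED fusion to nuclear EA restores b-gal, read by luminescence after 1 h room-temperature detection. Engineered CHO-K1 biosensor cells, 1,000/well, exposed 2 h at 37 C to titrations up to 46 uM final.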

[21] = measured here: cell count channel max response
[22] = measured here: lipid channel max response
[23] = at 12.8 µM (top of the series), parasite line A
[24] = at 12.8 µM (top of the series), parasite line B

CC[C@H](CO)NCCN[C@@H](CC)CO
4.79%: max response [7, 21]
inactive: outcome [1] | Potency [2] | activity change, negative = inhibition [3] -11.9% | outcome [4] | Potency [5] | outcome [6] | activity change, negative = inhibition ([7]; at 25.7 µM (top of the series)) -0.966% | outcome [8] | Potency [9] | Potency [10] | outcome [11] | activity, negative = inhibition [12, 23] -3.07% | activity, negative = inhibition [12, 24] 5.7% | Potency [13] | Potency [14] | Potency [15] | Potency [16] | Potency [17] | Potency [18]
4.52%: max response [7, 22]

CCCC[C@H](CC)CN1CN(C[C@@H](CC)CCCC)CC(C)(N)C1
-2.09%: max response [7, 22]
0.881%: max response [7, 21]
inactive: outcome [1] | Potency [2] | activity change, negative = inhibition [3] -26.2% | outcome [4] | Potency [5] | outcome [6] | activity change, negative = inhibition ([7]; at 25.7 µM (top of the series)) -1.27% | outcome [8] | Potency [10] | outcome [11] | activity, negative = inhibition [12, 23] -5.01% | activity, negative = inhibition [12, 24] 14.7% | Potency [13] | Potency [14] | Potency [15] | Potency [16] | Potency [17] | Potency [18]

CC(=O)N[C@H](CS)C(=O)O
inactive: outcome [1] | Potency [2] | activity change, negative = inhibition [3] -2.14% [at 38 µM] | outcome [4] | Potency [19] > 46 µM | Potency [20] > 46 µM | Potency [5] | outcome [6] | activity change, negative = inhibition ([7]; at 57.5 µM (top of the series)) 4.08%
18.6%: max response [7, 22]
2.82%: max response [7, 21]

CCOC(=O)[C@H](CCc1ccccc1)N[C@@H](C)C(=O)N1[C@H](C(=O)O)C[C@H]2CCC[C@@H]21
inactive: outcome [1] | Potency [2] | activity change, negative = inhibition [3] -18.7% | outcome [4] | Potency [20] > 20.6 µM | Potency [5] | outcome [6] | activity change, negative = inhibition ([7]; at 25.7 µM (top of the series)) -3.49% | outcome [8] | Potency [10] | outcome [11] | activity, negative = inhibition ([12]; at 28.7 µM (top of the series), parasite line A) 14.3% | activity, negative = inhibition ([12]; at 28.7 µM (top of the series), parasite line B) 4.68% | Potency [13] | Potency [14] | Potency [15] | Potency [16] | Potency [17] | Potency [18]
-7.94%: max response [7, 22]
-8.48%: max response [7, 21]

COc1c(O[C@H]2O[C@@H](CO)[C@@H](O)[C@@H](O)[C@@H]2O)cc2c(c1OC)-c1ccc(SC)c(=O)cc1[C@H](NC(C)=O)CC2
inactive: outcome [1] | Potency [2] | activity change, negative = inhibition [3] 5.96% | outcome [4] | Potency [5] | outcome [6] | activity change, negative = inhibition ([7]; at 25.7 µM (top of the series)) -1.68% | outcome [8] | Potency [9] | Potency [10] | outcome [11] | activity, negative = inhibition [12, 23] 5.35% | activity, negative = inhibition [12, 24] 4.25% | Potency [13] | Potency [14] | Potency [15] | Potency [16] | Potency [17] | Potency [18]
3.12%: max response [7, 21]
2.91%: max response [7, 22]
